Results reported in PubChem BioAssay (Tox21).
Results filed as inconclusive are left out. Active and inactive are the calls of the source. Unless noted, calls come from the whole dose curve.

Columns and labels:
[1] = Nuclear factor erythroid 2-related factor 2/antioxidant responsive element (Nrf2/ARE) small molecule agonists: qHTS cell viability counter screen in human keratinocytes (AID 1919968; active = well fitted curve in the direction sought with a large enough effect in the repeat runs; an effect the other way counts as inactive or inconclusive; note: nearly all actives have a fitted effect of over 55% in size; note: potency is the fitted concentration of half-maximal effect)
How it was run: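 KeratinoSens cells (HaCaT keratinocytes stably carrying an ARE-luciferase reporter) were seeded at 1,500 cells/well and rested 5 h at 37 C/5% CO2. They were then exposed to compounds in DMSO for 23 h. Viability was read by CellTiter-Fluor fluorescence after 1 h.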

[2] = Nuclear factor erythroid 2-related factor 2/antioxidant responsive element (Nrf2/ARE) small molecule agonists: luciferase reporter gene qHTS assay in human keratinocytes (AID 1919969); note: nearly all actives have a fitted effect of over 35% in size
[3] = biological target: KiSS-1 receptor (Homo sapiens) (UniProt Q969F8); test: Human kisspeptin (KISS1R) small molecule agonists, calcium flux assay in KISS1R-HEK293 cells (AID 1920064; active = well fitted curve in the direction sought with a large enough effect in the repeat runs; an effect the other way counts as inactive or inconclusive)
KiSS-1 receptor (Homo sapiens), sequence (Q969F8 whole entry, looked up): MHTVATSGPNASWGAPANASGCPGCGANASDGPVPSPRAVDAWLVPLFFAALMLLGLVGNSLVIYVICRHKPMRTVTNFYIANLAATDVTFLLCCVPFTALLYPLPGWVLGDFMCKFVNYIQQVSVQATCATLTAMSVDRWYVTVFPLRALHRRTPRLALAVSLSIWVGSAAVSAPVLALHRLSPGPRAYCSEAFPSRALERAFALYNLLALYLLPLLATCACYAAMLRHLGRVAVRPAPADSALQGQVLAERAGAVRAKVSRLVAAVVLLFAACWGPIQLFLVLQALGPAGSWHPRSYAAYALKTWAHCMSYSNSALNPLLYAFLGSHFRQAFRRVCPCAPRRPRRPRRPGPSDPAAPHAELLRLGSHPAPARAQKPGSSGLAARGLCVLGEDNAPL
How it was run: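 HEK293 cells stably expressing human KISS1R were plated 18 h at 37 °C, loaded with calcium dye for 1 h at 37 °C, then given compound by pin tool. Fluorescence (Ex/Em 480/540) was read kinetically for 3 min.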

[4] = G protein-coupled receptor (GPCR) small molecule agonists, calcium flux assay: HEK293 wild type cell line counter screen (AID 1920065)
How it was run: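 Cells were plated and cultured 18 h at 37 C/5% CO2, then loaded with calcium dye for 1 h at 37 C. Compounds in DMSO were pin-transferred in agonist mode, and fluorescence (Ex/Em 480/540) was read kinetically for 3 min at 1 s intervals.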

[5] = p53 small molecule agonists, cell-based qHTS assay with human liver microsomes (AID 1963577);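 note: p53 response element beta-lactamase reporter cells with liver microsomes plus NADPH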
How it was run: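 Reporter activation was measured by LiveBLAzer fluorescence intensity in p53RE-bla cells, which had been exposed to compounds for 16 h at 37 C alongside 0.5 mg/mL human liver microsomes and 0.5 mg/mL NADPH (final concentrations).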

[6] = p53 small molecule agonists, cell-based qHTS assay with rat liver microsomes (AID 1963578)
How it was run: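 Compound in DMSO added to p53RE-bla cells 5 h post-plating; rat microsomes/NADPH 0.5 mg/mL final; 16 h, 37 C; LiveBLAzer 2 h RT.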

[7] = p53 small molecule agonists, cell-based qHTS assay with human liver microsomes: qHTS cell viability counter screen (AID 1963579); note: nearly all actives have a fitted effect of over 45% in size
How it was run: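 HLM-supplemented (0.5 mg/mL final) and NADPH-supplemented (0.5 mg/mL final) p53RE-bla cultures, 4,000 cells per well, were dosed with compounds in DMSO for 16 h at 37 C; luminescent ATP detection (CellTiter-Glo, 30 min, room temperature) quantified surviving cells.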

[8] = p53 small molecule agonists, cell-based qHTS assay with rat liver microsomes: qHTS cell viability counter screen (AID 1963580); note: nearly all actives have a fitted effect of over 45% in size
How it was run: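 HCT-116 p53RE-bla, 4,000 cells/well, 5 h pre-incubation; cpd + rat liver microsomes 0.5 mg/mL + NADPH 0.5 mg/mL (final); 16 h, 37 C; CellTiter-Glo, 30 min RT; luminescence.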

[9] = p53 small molecule agonists, cell-based qHTS assay: qHTS cell viability counter screen (AID 1963581); note: nearly all actives have a fitted effect of over 45% in size
How it was run: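 p53RE-bla HCT-116 cells were exposed to compounds for 16 h at 37 C; after the beta-lactamase FRET read in the same wells, CellTiter-Glo was added and luminescence (intracellular ATP) read after 30 min at room temperature.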

[10] = p53 small molecule agonists, cell-based qHTS assay (AID 1963582; active = well fitted activation curve with a large enough effect in the signal ratio in the repeat runs, not every such curve was filed as active; the % refers to the signal ratio)
How it was run: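 p53RE-bla beta-lactamase reporter cells rested 5 h at 37 C/5% CO2, then received compounds in DMSO by pin transfer and were incubated 16 h at 37 C. LiveBLAzer B/G FRET substrate was loaded for 2 h at room temperature before fluorescence reading.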

[11] = biological target: 5-hydroxytryptamine receptor 2A (Homo sapiens) (UniProt P28223); test: 5-hydroxytryptamine receptor 2A (HTR2A) small molecule agonists, cell-based qHTS assay (AID 1963587); note: nearly all actives have a fitted effect of over 30% in size; note: potency is the fitted concentration of half-maximal effect
5-hydroxytryptamine receptor 2A (Homo sapiens), sequence (P28223 whole entry, looked up): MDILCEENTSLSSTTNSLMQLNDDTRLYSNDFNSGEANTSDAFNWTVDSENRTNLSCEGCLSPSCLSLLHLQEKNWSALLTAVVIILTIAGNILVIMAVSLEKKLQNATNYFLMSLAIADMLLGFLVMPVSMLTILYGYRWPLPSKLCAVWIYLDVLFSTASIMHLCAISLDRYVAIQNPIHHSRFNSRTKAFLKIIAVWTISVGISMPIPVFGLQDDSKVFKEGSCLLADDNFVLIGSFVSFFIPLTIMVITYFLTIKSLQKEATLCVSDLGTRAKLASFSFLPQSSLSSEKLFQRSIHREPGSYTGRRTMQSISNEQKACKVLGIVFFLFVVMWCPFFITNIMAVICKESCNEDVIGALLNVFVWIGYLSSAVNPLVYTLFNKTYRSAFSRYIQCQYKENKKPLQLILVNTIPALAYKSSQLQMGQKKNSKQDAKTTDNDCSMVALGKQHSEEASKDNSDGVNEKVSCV
How it was run: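 Kinetic calcium-flux fluorescence (2 min, 1 sec intervals) after compound addition in agonist mode. HTR2A-CHO cells were cultured 18 h, then dye-loaded 1 h at 37 C.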

[12] = biological target: Muscarinic acetylcholine receptor M1 (Homo sapiens) (UniProt P11229); test: Cholinergic receptor muscarinic 1 (CHRM1) small molecule antagonists, cell-based qHTS assay (AID 1963588); note: nearly all actives have a fitted effect of over 40% in size
Muscarinic acetylcholine receptor M1 (Homo sapiens), sequence (P11229 whole entry, looked up): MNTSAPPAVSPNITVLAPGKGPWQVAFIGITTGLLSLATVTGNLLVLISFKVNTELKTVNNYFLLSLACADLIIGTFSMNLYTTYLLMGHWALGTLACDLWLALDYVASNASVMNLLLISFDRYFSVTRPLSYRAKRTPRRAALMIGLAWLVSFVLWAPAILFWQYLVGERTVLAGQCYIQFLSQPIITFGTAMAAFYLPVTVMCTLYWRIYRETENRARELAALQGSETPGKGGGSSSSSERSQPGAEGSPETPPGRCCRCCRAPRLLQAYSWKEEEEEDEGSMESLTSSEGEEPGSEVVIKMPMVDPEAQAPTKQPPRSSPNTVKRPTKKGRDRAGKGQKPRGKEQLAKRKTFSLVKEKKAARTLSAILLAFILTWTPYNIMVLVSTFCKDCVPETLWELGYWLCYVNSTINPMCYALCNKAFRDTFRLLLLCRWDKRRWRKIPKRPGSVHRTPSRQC
How it was run: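 CHRM1-CHO calcium-flux assay, antagonist mode. Cells were seeded 18 h, dye-loaded 1 h at 37 C and given compound for 5 min at RT, then acetylcholine was added at 50nM. FDSS fluorescence was read 3 min; 15 concentrations, three runs.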

[13] = biological target: Muscarinic acetylcholine receptor M1 (Homo sapiens) (UniProt P11229); test: Cholinergic receptor muscarinic 1 (CHRM1) small molecule agonists, cell-based qHTS assay (AID 1963589); note: nearly all actives have a fitted effect of over 35% in size
How it was run: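 CHO cells stably expressing human CHRM1, seeded 18 h at 37 C/5% CO2, dye-loaded 1 h at 37 C, then given compound in agonist mode; intracellular calcium fluorescence read kinetically at 1 s intervals. Fifteen concentrations, three independent runs.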

[14] = cAMP Responsive Elements (CRE) small molecule agonists, cell-based qHTS assay (AID 1963590)
How it was run: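 CRE-bla HEK 293T cells in DMEM with 10% dialyzed FBS, NEAA, pyruvate and 25 mM HEPES were plated 18 h at 37 C/5% CO2, then exposed to compounds in DMSO for 3 h before LiveBLAzer B/G FRET substrate addition.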

[15] = cAMP Responsive Elements (CRE) small molecule antagonists, cell-based qHTS assay (AID 1963591; active = well fitted inhibition curve with a large enough effect in the signal ratio in the repeat runs, not every such curve was filed as active; the % refers to the signal ratio)
How it was run: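 CRE-bla HEK293T cells were plated 18 h at 37 °C/5% CO2, pinned with compound in DMSO, then stimulated with NKH477 at 0.25 uM final for 3 h. LiveBLAzer B/G FRET substrate was added and plates incubated 2 h at room temperature.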

[16] = biological target: Beta-2 adrenergic receptor (Homo sapiens) (UniProt P07550); test: Adrenergic beta2 receptor (ADRB2) small molecule antagonists, cell-based qHTS assay (AID 1963592); note: nearly all actives have a fitted effect of over 50% in size; note: potency is the fitted concentration of half-maximal effect; for activity change, negative = inhibition: series mostly up to about 92 µM
Beta-2 adrenergic receptor (Homo sapiens), sequence (P07550 whole entry, looked up): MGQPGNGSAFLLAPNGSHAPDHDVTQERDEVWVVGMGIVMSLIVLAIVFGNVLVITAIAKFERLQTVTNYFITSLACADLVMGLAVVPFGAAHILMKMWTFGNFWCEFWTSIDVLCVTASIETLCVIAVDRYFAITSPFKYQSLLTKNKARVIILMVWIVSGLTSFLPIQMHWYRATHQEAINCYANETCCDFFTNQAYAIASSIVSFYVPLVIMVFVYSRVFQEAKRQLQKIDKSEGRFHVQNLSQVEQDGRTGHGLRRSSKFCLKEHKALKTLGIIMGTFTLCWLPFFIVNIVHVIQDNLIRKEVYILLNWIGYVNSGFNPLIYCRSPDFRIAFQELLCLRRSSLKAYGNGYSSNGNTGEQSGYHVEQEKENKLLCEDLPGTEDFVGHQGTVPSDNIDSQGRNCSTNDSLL
How it was run: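 Cells (CHO, stable ADRB2 overexpression) incubated 18-20hr at 37C; compounds added from DMSO; agonist mix (1nM isoproterenol, 100uM IBMX, 25uM Ro-20-1724) added; 0.5hr RT; d2-cAMP and anti-cAMP-cryptate added; 1hr RT; 665/615 nm read.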

[17] = biological target: Beta-2 adrenergic receptor (Homo sapiens) (UniProt P07550); test: Adrenergic beta2 receptor (ADRB2) small molecule agonists, cell-based qHTS assay (AID 1963593);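 note: CHO cells stably overexpressing human ADRB2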
How it was run: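 CHO cells stably over-expressing ADRB2 were plated overnight at 37C, then dosed with compounds plus a stimulation mix containing 100uM IBMX and 25uM Ro-20-1724 for 0.5hr at room temperature. cAMP was measured by HTRF competition, 1hr.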

[18] = biological target: D(2) dopamine receptor (Homo sapiens) (UniProt P14416); test: Dopamine D2 receptor (DRD2) small molecule agonists, cell-based qHTS assay (AID 1963594); note: nearly all actives have a fitted effect of over 35% in size
D(2) dopamine receptor (Homo sapiens), sequence (P14416 whole entry, looked up): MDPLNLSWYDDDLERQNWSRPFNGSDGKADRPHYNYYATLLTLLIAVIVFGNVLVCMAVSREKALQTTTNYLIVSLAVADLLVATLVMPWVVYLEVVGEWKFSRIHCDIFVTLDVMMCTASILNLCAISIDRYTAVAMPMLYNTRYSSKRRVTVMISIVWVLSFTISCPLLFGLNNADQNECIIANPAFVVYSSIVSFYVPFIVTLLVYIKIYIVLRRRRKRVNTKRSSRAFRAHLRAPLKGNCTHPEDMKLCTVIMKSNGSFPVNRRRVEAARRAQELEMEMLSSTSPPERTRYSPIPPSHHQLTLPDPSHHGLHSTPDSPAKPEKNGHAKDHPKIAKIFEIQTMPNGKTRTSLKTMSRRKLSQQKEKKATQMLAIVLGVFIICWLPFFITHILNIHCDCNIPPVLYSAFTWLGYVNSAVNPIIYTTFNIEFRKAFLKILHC
How it was run: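 cAMP accumulation in DRD2-HEK293 cells measured by HTRF after 1 h detection; compounds added 10 min before NKH477 (200nM […]) forskolin-analogue stimulation, 30 min at room temperature, with Ro20-1724 present at 0.1 mM final.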

[19] = biological target: D(2) dopamine receptor (Homo sapiens) (UniProt P14416); test: Dopamine D2 receptor (DRD2) small molecule antagonists, cell-based qHTS assay (AID 1963595; active = well fitted inhibition curve with a large enough effect in the signal ratio in the repeat runs, with a control signal flat; the % refers to the signal ratio)
How it was run: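 Antagonist mode in DRD2-HEK293 cells: after compound addition with 0.1 mM Ro20-1724, cells received quinpirole (12 nM) and NKH477 (200 nM) for 30 min at room temperature; HTRF cAMP read after 1 h detection.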

[20] = biological target: 5-hydroxytryptamine receptor 2A (Homo sapiens) (UniProt P28223); test: 5-hydroxytryptamine receptor 2A (HTR2A) small molecule antagonists, cell-based qHTS assay (AID 1963586); note: nearly all actives have a fitted effect of over 45% in size; note: potency is the fitted concentration of half-maximal effect
How it was run: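 Antagonist-mode intracellular calcium assay: DOI (4 nM) added after 5 min compound pre-incubation at room temperature to dye-loaded HTR2A-CHO cells. Fluorescence followed for 3 min, sampled every second.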
% is set by controls: 0 for no effect and ±100 for the full control effect.

CO[C@H]1O[C@H](CO)[C@@H](O)[C@H](O)[C@H]1O
inactive: Potency [1] | Potency [2] | outcome [3] | outcome [4] | Potency [5] | Potency [6] | Potency [7] | Potency [8] | Potency [9] | Potency [10] | Potency [11] | Potency [12] | Potency [13] | Potency [14] | Potency [15] | Potency [16] | Potency [17] | Potency [18] | Potency [19]

CCOC(=O)CCc1ccccc1
inactive: Potency [1] | Potency [2] | outcome [3] | outcome [4] | Potency [5] | Potency [6] | Potency [7] | Potency [8] | Potency [9] | Potency [10] | Potency [20] | Potency [11] | Potency [12] | Potency [13] | Potency [14] | Potency [15] | Potency [16] | Potency [18] | Potency [19]

CCC(=O)c1cccc(Cl)c1
inactive: Potency [1] | Potency [2] | outcome [3] | outcome [4] | Potency [5] | Potency [6] | Potency [7] | Potency [8] | Potency [9] | Potency [10] | Potency [11] | Potency [12] | Potency [13] | Potency [14] | Potency [15] | Potency [16] | Potency [18]

O=c1[nH]c(=O)c2[nH]c(=O)[nH]c2[nH]1
inactive: activity change, negative = cytotoxicity [1] 13.3% [at 8.39 µM] | activity, positive = activation [2] 2.42% [at 8.39 µM] | activation [3] -0.365% [at 6.97 µM] | activation [4] 1.57% [at 5.23 µM] | activation [5] -6.75% [at 5.99 µM] | activation [6] 1.18% [at 5.99 µM] | activity change, negative = cytotoxicity [7] -5.03% [at 5.99 µM] | activity change, negative = cytotoxicity [8] -22.6% [at 5.99 µM] | activity change, negative = cytotoxicity [9] -12.2% [at 5.99 µM] | activation [10] 1.49% [at 5.99 µM] | activation [11] -9.75% [at 7.02 µM] | activation [13] -0.246% [at 6.97 µM] | activity change, negative = inhibition [15] -5.1% [at 8.39 µM] | activity change, negative = inhibition [16] -4.56% [at 8.39 µM] | activation [18] 0.309% [at 8.39 µM] | activity change, negative = inhibition [19] -2.53% [at 8.38 µM]

O=[N+]([O-])c1cccc(S(=O)(=O)NCCNS(=O)(=O)c2cccc([N+](=O)[O-])c2)c1
inactive: Potency [1] | Potency [2] | outcome [3] | outcome [4] | Potency [5] | Potency [6] | Potency [7] | Potency [8] | Potency [9] | Potency [10] | Potency [11] | Potency [12] | Potency [13] | Potency [15] | Potency [16] | Potency [17] | Potency [18]

CNCCc1ccccn1
inactive: Potency [1] | Potency [2] | outcome [3] | outcome [4] | Potency [5] | Potency [6] | Potency [7] | Potency [8] | Potency [9] | Potency [10] | Potency [14] | Potency [15] | Potency [16] | Potency [17] | Potency [18]

C=CCNc1nc(NCC=C)nc(N2CCN(C(c3ccc(F)cc3)c3ccc(F)cc3)CC2)n1
active: Potency [1] 4.22 µM | Potency [20] 5.16 µM | Potency [11] 2.68 µM | Potency [16] 11.9 µM
inactive: Potency [2] | outcome [3] | outcome [4] | Potency [5] | Potency [6] | Potency [7] | Potency [8] | Potency [9] | Potency [12] | Potency [13] | Potency [14] | Potency [15] | Potency [19]
